Results reported in PubChem BioAssay (NCATS).
The source made the active and inactive calls. A call without a number means that no potency is given here. Calls follow the shape of the dose curve; as a rule, active = well fitted activation curve with a large enough effect; inconclusive = small, poorly fitted or top-dose-only effect; inactive = no such curve, though single readings can be large or run the other way.

These compounds were tested against Cytochrome P450 3A4 (Homo sapiens) (UniProt P08684) (assay: qHTS Assay for Activators of Cytochrome P450 3A4 (AID 885; also: nearly all actives have a fitted effect of over 65% in size)). Conditions: recombinant CYP3A4, Luciferin-PPXE luminescence, 60 min; series mostly up to 11.4 µM.
Protocol: NIH Molecular Libraries Screening Centers Network [MLSCN]
NIH Chemical Genomics Center [NCGC]
The P450 gene superfamily is involved in the metabolism and clearance of xenobiotics. This assay used human CYP3A4 to measure the dealkylation of luciferin-6' phenylpiperazinylyl (Luciferin-PPXE; […]) to luciferin. The luciferin is then measured by luminescence after the addition of a luciferase detection reagent. Luciferin-PPXE concentration in the assay was equal to its KM for CYP3A4. Inhibitors and some substrates limit the production of luciferin, and decrease measured luminescence; activators increase the production of luciferin and luminescence.
NCGC Assay Protocol Summary:
Two uL of enzyme and substrate mix (final concentrations: 20nM CYP3A4, 25uM Luciferin-PPXE, 200mM KPO4) were dispensed into a white, solid bottom 1536-well microtiter plate. 23nL of compound was transferred by a pin tool. The plate was incubated at RT for 10 min. Two uL of an NADPH regeneration solution (Promega supplied reagent) was dispensed and the reaction was allowed to continue for 60 min at RT. Then the reaction was stopped by reconstituted luciferin detection buffer. After another 20 min of incubation the plate was read on the ViewLux (Perkin Elmer) at 60 sec exposure and 2x2 binning. This protocol was carried out with Promega-Glo reagents and further information can be found at http://www.promega.com/tbs/tb325/tb325.pdf. Data were normalized to the to AC100 inhibition (57 uM ketoconazole).
Keywords: P450, CYP2D6, Luciferase, MLSMR, MLSCN, NIH Roadmap, qHTS, NCGC
Potency is read from the fitted curve at half-maximal effect.

Chain of Cytochrome P450 3A4 (Homo sapiens) (P08684 whole entry, looked up): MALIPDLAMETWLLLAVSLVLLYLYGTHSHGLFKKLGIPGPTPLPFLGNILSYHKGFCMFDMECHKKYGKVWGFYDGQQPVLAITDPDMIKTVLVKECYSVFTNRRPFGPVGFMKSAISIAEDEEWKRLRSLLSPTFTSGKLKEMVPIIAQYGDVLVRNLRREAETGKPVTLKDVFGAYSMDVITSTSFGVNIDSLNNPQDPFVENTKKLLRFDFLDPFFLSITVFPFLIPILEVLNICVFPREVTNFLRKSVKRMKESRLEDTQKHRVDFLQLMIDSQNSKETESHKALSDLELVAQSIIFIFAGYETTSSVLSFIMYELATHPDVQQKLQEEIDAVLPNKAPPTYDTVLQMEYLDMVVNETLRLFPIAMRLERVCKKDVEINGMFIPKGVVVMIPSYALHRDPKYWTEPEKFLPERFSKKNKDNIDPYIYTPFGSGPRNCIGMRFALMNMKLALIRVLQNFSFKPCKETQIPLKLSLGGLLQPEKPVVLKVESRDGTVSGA

Row | Structure (SMILES) | Potency
1 | N/C(CC(=O)Nc1cc(C(F)(F)F)ccc1Cl)=N\O | inactive
2 | COCCn1c(=O)c(-c2ccc(OC)cc2)nc2cnc(OC)nc21 | inactive
3 | CC(C)Cn1cnc2c(SCc3ccc(Cl)cc3Cl)nc(N)nc21 | inactive
4 | Nc1ccc(N=Nc2ccccc2)c(N)c1 | inactive
5 | COc1ccc([C@@H](Nc2ncccn2)c2cc3c(cc2O)OCO3)cc1 | inactive
6 | COc1ccc(-c2nc3cnc(Oc4ccccc4)nc3n(C3CC3)c2=O)cc1 | inactive
7 | C[C@@H](Cc1ccccc1)Nc1ncnc2c1ncn2[C@@H]1O[C@@H](CO)[C@H](O)[C@@H]1O | inactive
8 | Cc1cc(O)c(C(C)C)cc1C1(c2cc(C(C)C)c(O)cc2C)OC(=O)c2ccccc21 | inactive
9 | C[C@H]1CN(S(=O)(=O)c2cccc3cnccc23)CCN1 | inactive
10 | COc1cc2nc(N3CCN(C(=O)OCc4ccccc4)[C@H](C(=O)NC(C)(C)C)C3)nc(N)c2cc1OC | inactive
11 | COc1ncc2nc(-c3ccc(Cl)cc3)c(=O)n(C[C@H]3CCCO3)c2n1 | inactive
12 | NS(=O)(=O)c1ccc(N=Nc2cc3ccccc3c(C(=O)O)c2O)cc1 | inactive
13 | Clc1ccc(CSCCc2ccncc2)cc1Cl | inactive
14 | COCCn1c(=O)c(-c2cccs2)nc2cnc(Oc3ccc(OC)cc3)nc21 | inactive
15 | N#CCCn1c(=O)c(-c2ccccc2)nc2cnc(OCc3ccccc3)nc21 | inactive
16 | CCCCC[C@H](CC(=O)NO)C(=O)N[C@@H](C(=O)N1CCC[C@H]1CO)C(C)C | inactive
17 | CC(C)[C@@H]1NC(=O)[C@H](CCCCN)NC(=O)[C@H](Cc2c[nH]c3ccccc23)NC(=O)[C@H](Cc2ccc(O)cc2)NC(=O)[C@H](C)N(C)C(=O)[C@H](Cc2ccccc2)NC1=O | inactive
18 | O=C(CSC1=NCCN1)Nc1ccccc1 | inactive
19 | O=C(C[C@@H]1C=Cc2ccccc2N1C(=O)c1ccccc1)c1ccccc1 | inactive
20 | CC1=C/C(=N/O)C([C@H]2C=C(C)CC(C)(C)[C@@H]2O)C(C)(C)C1 (stereo not given in full) | inactive

Row | Structure (SMILES) | Potency
21 | CC(=O)/C(=C\c1ccccc1F)C(=O)c1ccccc1 | inactive
22 | C[C@@]12CCC(=O)C=C1CC[C@H]1[C@@H]2[C@@H](O)C[C@]2(C)[C@@H]1CC[C@@]2(O)C(=O)COC(=O)C1CCCC1 | inactive
23 | NC(N)=Nc1nc2ccc([N+](=O)[O-])cc2[nH]1 | 3.16 µM (active)
24 | CN1CCN(c2ncc3nc(-c4cccs4)c(=O)n(C[C@H]4CCCO4)c3n2)CC1 | inactive
25 | O=C(CC(=O)c1ccncc1)c1ccccc1 | inactive
26 | CN(C)c1ccc(C(=N)c2ccc(N(C)C)cc2)cc1 | inactive
27 | CN1CCc2ccccc2[C@@H]1Cc1ccccc1NC(=O)c1sc2ccccc2c1Cl | inactive
28 | Cn1c(=O)c2[nH]c(CCCc3ccc([N+](=O)[O-])cc3)nc2n(C)c1=O | inactive
29 | FC(F)(F)c1cccc(-c2nc3nc(Cl)c(Cl)nc3[nH]2)c1 | inactive
30 | COc1cc2c(cc1OC)C(CCN)=NCC2 | inactive
31 | CN(C)c1ccc(C(c2ccc(N(C)C)cc2)c2ccc([N+](=O)[O-])cc2)cc1 | inactive
32 | N#Cc1c(NC(=O)C(F)(F)F)sc2c3c(=O)c4ccccc4c(=O)c=3oc3ccccc3c12 | inactive
33 | O=C(O)CCc1nc(-c2ccccc2-n2cccc2)no1 | inactive
34 | c1ccc2c(c1)-c1nc3ccccc3cc1[C@H]2N1CCOCC1 | inactive
35 | c1ccc(CSc2nnc3c4ccccc4c4ccccc4c3n2)cc1 | inactive
36 | S=C(Nc1ccc2c(c1)Cc1ccccc1-2)Nc1ccc2c(c1)Cc1ccccc1-2 | inactive
37 | COc1ccc(Oc2ncc3nc(CCc4ccccc4)c(=O)n(C4CC4)c3n2)cc1 | inactive
38 | O=c1cnc2cnc(N3CCNCC3)nc2n1CCc1ccccc1 | inactive
39 | COc1cccc2[nH]c(-c3ccccn3)nc12 | inactive
40 | O=C(Nc1cccc2ccccc12)c1ccccc1 | inactive
